The results in this text go back to PubChem BioAssay (NCI).

Test systems include 786-0 renal; DU-145 prostate; K-562 leukemia; MALME-3M melanoma; RXF 393 renal; UACC-257 melanoma; SK-MEL-28 melanoma; SK-MEL-2 melanoma; EKVX NSCLC; SN12C renal; UO-31 renal; TK-10 renal; ACHN renal; CAKI-1 renal; A498 renal; CCRF-CEM leukemia; MOLT-4 leukemia; SR leukemia; RPMI-8226 leukemia; OVCAR-8 ovarian.
What all share (assay): NCI-60 one-dose screen, 48 h (100 = growth as untreated, 0 = no growth, -100 = all killed)
Details in all cases: 10 µM

This is part of a sample that, as a whole, favours compounds with a hit. Of some 83,000 tested, about 20% had one in any assay.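 Each cell line was grown in a 96-well plate and treated with one concentration of compound for 48 hours. Values below 10 were considered active.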 Values without a mark were called inactive. Activity calls are given as the source filed them.

As to `Cc1ccc(-c2nc(C#N)c(S(=O)(=O)N3CCN(S(C)(=O)=O)CC3)o2)cc1`, the growth in the test on 786-0 renal is -76.2% (active); with DU-145 prostate it was 68.7%; in the test with K-562 leukemia, 6.88% (active); in the test on MALME-3M melanoma, -76.8% (active); in the test on RXF 393 renal it was -35.2% (active); with UACC-257 melanoma, 57.7%. For the same compound, the growth with SK-MEL-28 melanoma was 34.3%; in the test on SK-MEL-2 melanoma it was 75.5%; in the test on EKVX NSCLC it was 101%; in the test on SN12C renal, 78.1%; in the test on UO-31 renal, 26.7%; in the test on TK-10 renal, 97%. Moreover, the growth in the test with ACHN renal was -97.9% (active); with CAKI-1 renal, 72%; in the test with A498 renal it was 132%; with CCRF-CEM leukemia, 7.57% (active); with MOLT-4 leukemia it was 0.383% (active); with SR leukemia, 1.13% (active). Further, the results for the growth in the test on RPMI-8226 leukemia and with OVCAR-8 ovarian were 4.64% (active) and 25.5%, respectively.
As for `Cn1cc(-c2nnc(N)nc2-c2c[nH]c3ccc(F)cc23)c2cc(Br)cnc21`, the growth is 48% in the test on 786-0 renal; 89.4% with DU-145 prostate; 42.8% with K-562 leukemia; 106% with MALME-3M melanoma; 38.7% in the test with RXF 393 renal; 99.6% with UACC-257 melanoma. In addition, the growth in the test with SK-MEL-28 melanoma is 52.4%; in the test with SK-MEL-2 melanoma, 71%; in the test on EKVX NSCLC it was 94%; in the test on SN12C renal, 72.3%; with UO-31 renal it was 43.1%; with TK-10 renal it was 45.5%. For the same compound, the growth with ACHN renal is 47%; with CAKI-1 renal it was 37.4%; in the test with A498 renal, 47.1%; in the test with CCRF-CEM leukemia, 35.4%; with MOLT-4 leukemia, 4.34% (active); in the test on SR leukemia it was 9.16% (active). The results for the growth in the test with RPMI-8226 leukemia and in the test with OVCAR-8 ovarian were 59.1% and 71.5%, respectively.
Consider `O=C(c1ccc(F)cc1)C(c1c[nH]c2ccccc12)c1c[nH]c2ccccc12`, for which the growth with 786-0 renal was 80.1%; in the test on DU-145 prostate, 33.5%; in the test on K-562 leukemia, 5.35% (active); with MALME-3M melanoma it was 69.5%; in the test on RXF 393 renal, 40.3%; in the test on UACC-257 melanoma it was 86.3%. Moreover, the growth is 63.6% in the test with SK-MEL-28 melanoma; 87.5% with SK-MEL-2 melanoma; 88.5% with EKVX NSCLC; 42.6% in the test with SN12C renal; 43.8% in the test on UO-31 renal; 148% with TK-10 renal. The growth in the test with ACHN renal is 39.4%; with CAKI-1 renal, 31.5%; with A498 renal it was 98.3%; in the test with CCRF-CEM leukemia, 3.4% (active); in the test on MOLT-4 leukemia, 26.6%; with SR leukemia it was 10.5%. Further, the figures for the growth in the test with RPMI-8226 leukemia and in the test on OVCAR-8 ovarian were 18.9% and 76.3%, respectively.
As for `COc1cc2oc(-c3cccc(C(=O)Nc4ccc(Cl)cc4)c3)cc(=O)c2c(OCCN)c1OC`, the growth is -80.9% (active) with 786-0 renal; -99% (active) with DU-145 prostate; -43.9% (active) with K-562 leukemia; -67.9% (active) in the test with MALME-3M melanoma; -85% (active) with RXF 393 renal; -85.2% (active) in the test with UACC-257 melanoma. Besides, the growth in the test on SK-MEL-28 melanoma was -88.1% (active); with SK-MEL-2 melanoma, -94.5% (active); in the test on EKVX NSCLC, -84.6% (active); with SN12C renal it was -91.1% (active); with UO-31 renal, -81.1% (active); in the test with TK-10 renal it was -91.2% (active). In addition, the growth was -92.5% (active) with ACHN renal; -85% (active) in the test on CAKI-1 renal; -93.9% (active) with A498 renal; -52.6% (active) in the test on CCRF-CEM leukemia; -59.2% (active) with MOLT-4 leukemia; -48.6% (active) in the test with SR leukemia. Further, the growth was -64.2% (active) in the test on RPMI-8226 leukemia and -85.5% (active) with OVCAR-8 ovarian.
For `COc1cc(Nc2nc(O)c(/C=C3\C=Nc4ccccc43)s2)cc(OC)c1OC`, the growth is -73.1% (active) in the test with 786-0 renal; -57.6% (active) with DU-145 prostate; 3.33% (active) with K-562 leukemia; -30.1% (active) in the test with MALME-3M melanoma; -69.2% (active) with RXF 393 renal; 4.51% (active) with UACC-257 melanoma. Also, the growth is -34.5% (active) with SK-MEL-28 melanoma; -70.6% (active) in the test on SK-MEL-2 melanoma; -41.8% (active) with EKVX NSCLC; -88% (active) in the test with SN12C renal; -48.9% (active) with UO-31 renal; -35% (active) in the test with TK-10 renal. For the same compound, the growth in the test with ACHN renal was -2.09% (active); in the test with CAKI-1 renal it was -69.3% (active); with A498 renal, -76.1% (active); in the test with CCRF-CEM leukemia it was 14.9%; in the test with MOLT-4 leukemia, 2.95% (active); with SR leukemia, 2.6% (active). Further, the growth in the test with RPMI-8226 leukemia was -25.1% (active); in the test on OVCAR-8 ovarian, -49.8% (active).
On to `Cn1cc(-c2cc(N)n3nc(-c4cn(C)c5ccccc45)cc3n2)c2cc(F)ccc21`, for which the growth with 786-0 renal is -89.4% (active); with DU-145 prostate it was -2.27% (active); with K-562 leukemia it was 0.146% (active); in the test with MALME-3M melanoma, -78.5% (active); in the test on RXF 393 renal it was -76.3% (active); in the test with UACC-257 melanoma, -86.4% (active). The growth in the test on SK-MEL-28 melanoma was -80.4% (active); in the test on SK-MEL-2 melanoma, -92.5% (active); in the test with EKVX NSCLC, -50.1% (active); in the test with SN12C renal, -67% (active); with UO-31 renal, -82.4% (active); in the test with TK-10 renal it was -58.6% (active). Moreover, the growth is -89.4% (active) in the test on ACHN renal; -80.9% (active) in the test with CAKI-1 renal; -68.9% (active) with A498 renal; -9.43% (active) in the test on CCRF-CEM leukemia; -14.4% (active) in the test with MOLT-4 leukemia; 9.63% (active) with SR leukemia. The growth was -13.3% (active) in the test with RPMI-8226 leukemia and -94.9% (active) in the test on OVCAR-8 ovarian.
Regarding `Cn1cc(-c2cc3nc(-c4c[nH]c5ccccc45)cc(N)n3n2)c2cc(Cl)ccc21`, the growth in the test on 786-0 renal was -85.7% (active); in the test with DU-145 prostate, -92.6% (active); with K-562 leukemia it was 0.698% (active); with MALME-3M melanoma, -90.8% (active); in the test with RXF 393 renal, -82.7% (active); in the test on UACC-257 melanoma it was -90.4% (active). Further, the growth in the test with SK-MEL-28 melanoma is -99.4% (active); with SK-MEL-2 melanoma it was -95.8% (active); in the test on EKVX NSCLC, -90% (active); with SN12C renal it was -85.7% (active); in the test on UO-31 renal, -97.7% (active); in the test on TK-10 renal, -91.8% (active). In addition, the growth in the test with ACHN renal was -100% (active); in the test with CAKI-1 renal it was -98.7% (active); with A498 renal it was -82.9% (active); with CCRF-CEM leukemia it was -12.6% (active); with MOLT-4 leukemia, -48.8% (active); in the test on SR leukemia it was -8.96% (active). Further, the growth in the test on RPMI-8226 leukemia is -25.5% (active); in the test with OVCAR-8 ovarian, -86.1% (active).
